# Rows were chosen to be rich in hits. Some 9.2% of all compounds tested hit in one or more screens of this group.
# ELG1 repair inh: ELG1-dependent DNA repair inhibition | HEK293T ELG1-luciferase reporter, luminescence, 16 h; DNA damage induced by 5-fluorouridine | Potency, µM (titrated, usually from 46.1 µM), inactives show at the highest dose activity change, negative = inhibition, hits mostly inhibitors | 330,000 tested, 2.3% active | AID 504467; further: on the % scale 0 is the no-effect control and ±100 the full control effect; nearly all actives have a fitted effect of over 55% in size
#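 Luminescence from the luciferase reporter, measured 30 min after ONE-Glo reagent at room temperature, was the read-out. Beforehand, 2,000 cells per well were exposed for 16 hr at 37 °C to 5-fluorouridine together with compound or vehicle.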
# SMN2 splice up: enhancers of SMN2 splice variant expression; HEK293 SMN2-luciferase splicing reporter, luminescence, 30-36 h; Potency, µM (doses to about 46.1 µM), for the others: at the top dose activity change, positive = activation, usual class: activators; 210,000 tested, 2.8% active; AID 1458; further: % of control where 0% means no effect; nearly all actives have a fitted effect of over 55% in size
#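 HEK293 cells carry an SMN2 minigene-luciferase reporter in which exon 7 inclusion puts luciferase in frame. Cells were seeded at 2000 cells/well, attached for 10-12 hours, then exposed to compounds for 30-36 hours at 37C before ONE-Glo luminescence.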
# Rab9 promoter act: activators of Rab9 promoter; Huh7 Rab9 promoter-luciferase reporter, luminescence, 24 h; Potency, µM (doses to about 9.22 µM), inactives show top-dose activation, negative = inhibition, most hits filed as activators; 320,000 tested, 2.8% active; AID 485297; further: % of control where 0% means no effect; nearly all actives have a fitted effect of over 60% in size
#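 Measured in stably transfected Huh7 cells bearing a Rab9 promoter–luciferase construct: 24 h compound treatment at 37 °C, followed by luminescence detection.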
# ELG1 genotoxic: genotoxicity induction in ELG1-luciferase HEK293T cells. HEK293T ELG1-luciferase reporter, luminescence, 16 h. Potency, µM (doses to about 46 µM), for inactives: top-dose activity change, positive = activation, usual class: activators. 330,000 tested, 1.3% active. AID 504466; further: % of control where 0% means no effect; nearly all actives have a fitted effect of over 60% in size
#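 DMSO vehicle served as control against compound-treated ELG1-luciferase HEK293T cells; exposure lasted 16 hr at 37 °C and 5% CO2, followed by ONE-Glo luminescence detection after 30 min.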
# FLuc modulator: firefly luciferase modulation, counter-screen for miR-21 project. P08659. purified FLuc, Km substrates, luminescence inhibition. Potency, µM (top dose mostly 57.5 µM), for the others: top-dose activity change, negative = inhibition, hits mostly inhibitors. 360,000 tested, 6.9% active;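 further: plate controls were vehicle for no effect and reference inhibitor for full effect; nearly all actives have a fitted effect of over 55% in size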
# Target sequence (P08659 whole entry, looked up): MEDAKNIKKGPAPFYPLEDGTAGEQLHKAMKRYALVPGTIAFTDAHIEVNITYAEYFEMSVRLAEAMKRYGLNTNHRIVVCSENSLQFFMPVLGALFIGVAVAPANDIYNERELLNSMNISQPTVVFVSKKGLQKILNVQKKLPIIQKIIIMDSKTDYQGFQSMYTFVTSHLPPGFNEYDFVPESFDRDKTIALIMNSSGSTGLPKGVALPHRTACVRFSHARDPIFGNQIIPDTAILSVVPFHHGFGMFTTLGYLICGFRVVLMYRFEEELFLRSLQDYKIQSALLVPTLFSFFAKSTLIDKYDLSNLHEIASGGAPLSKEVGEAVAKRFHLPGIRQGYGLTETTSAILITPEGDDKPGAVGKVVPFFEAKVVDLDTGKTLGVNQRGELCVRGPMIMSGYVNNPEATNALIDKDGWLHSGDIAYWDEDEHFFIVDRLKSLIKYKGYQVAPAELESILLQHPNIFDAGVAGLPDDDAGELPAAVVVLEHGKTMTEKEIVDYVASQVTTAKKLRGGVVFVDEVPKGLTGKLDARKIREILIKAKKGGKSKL
#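 Biochemical qHTS of compounds, final roughly 60 µM downward over six points, against 10 nM purified firefly luciferase using Km concentrations of substrates (10 uM D-luciferin, 10 uM ATP) in Tris acetate pH 7.5 buffer; luminescence output.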
# NPC1 prom act: activates the NPC1 promoter; 320,000 tested, 2.4% active; Huh7 NPC1 promoter luciferase reporter, 24 h; AID 485313; Potency, µM (titrated, usually from 9.22 µM), for inactives: at the highest dose activation, usual class: activators; further: % of control where 0% means no effect; nearly all actives have a fitted effect of over 60% in size
#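 Luminescence from an NPC1 promoter-driven luciferase reporter in stably transfected Huh7 cells was measured after 24 h compound treatment at 37 °C, followed by 10 min ambient incubation with luciferase detection reagent.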
# The depositor's hits bear a star; u = inconclusive; x = not tested or not shown; [ ] = another dose, or the depositor's remark. The call rests on the fitted dose curve; in most records, active means well fitted curve in the direction sought with a large enough effect; inconclusive means small, poorly fitted or top-dose-only effect, or another doubt; inactive means no such curve, though single readings can be large; an effect the other way counts as inactive or inconclusive. Potency means the concentration at half of the fitted maximal effect.
SMILES,ELG1 repair inh,SMN2 splice up,Rab9 promoter act,ELG1 genotoxic,FLuc modulator,NPC1 prom act
CC(C)(C)c1ccc(-c2conc2N)cc1,u,17.8µM*,2.51µM*,11.8%,2.69µM*,u
CSCC[C@H](NC(=O)N1CCn2c1nc1ccccc12)C(=O)NCc1ccco1,3.2%,x,-3.7%,2.9%,1.7%,-1.7%
CC1CN(c2nnc(-c3ccccc3)c3ccccc23)CC(C)O1 (configuration not stated),-13.7%,-5.3%,-1.9%,-4.9%,0.4%,-5.4%
O=C(CN1CCN(S(=O)(=O)c2ccccc2Cl)CC1)NCC1(N2CCOCC2)CCCCC1,-6.4%,x,-7.6%,-1.4%,1.8%,0.4%
COc1cccc(-c2nnc(-c3ccccc3[N+](=O)[O-])o2)c1,u,x,3.98µM*,u,9.53µM*,u
CN(N=Nc1cccc([N+](=O)[O-])c1)c1ccccc1,u,x,u,u,9.53µM*,u
COc1c(C)cccc1C(=O)Nc1ccc(N2CCOCC2)c(Cl)c1,u,11.2µM*,3.16µM*,8.2µM*,6.75µM*,1.58µM*

# Assay outcomes as filed in PubChem.
